In PubChem BioAssay AID743398 (Broad Institute, 2014) one finds activation data, which are given here for 89 molecules.

Screen size: about 300,000 compounds; about 3,600 (1.2%) were called active. This excerpt belongs to a sample that is enriched for actives. Unmarked numbers belong to inactive results. No stated cut-off is given here; in the data, active means activation above about 30% (passing the limit was not always enough); inconclusive means no clear call, values can overlap the other calls.

The test in a line: activation of beta-catenin signaling reporter – cell-based, plate reader, single point, primary screen (AID 743398).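 Further: 0% = neutral control wells and 100% = positive control wells.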 The settings on record: Wnt/beta-catenin reporter cell assay, activator, at 9.35 µM, stronger effect = higher value.
As to `COc1cccc(CNC(=O)[C@H]2CCCN2C(=O)[C@H]2CCCN2C(=O)c2ccc(F)cc2)c1`, the activation was -3.18%.

With `COc1cccc(C(O)c2ncc(-c3ccc4ccccc4c3)[nH]2)c1` (centres undefined), the activation is 0.0285%.

For `COc1cc2ccc(C(C)=O)c(O)c2cc1OC`, the activation is 10.2%.

For the molecule `O=C(NS(=O)(=O)c1cccs1)[C@H]1O[C@@H](n2ccc(=O)[nH]c2=O)[C@H](O)[C@@H]1O`, the activation was -2.42%.

As for `Cc1cc(N2CCN(C(=O)OC(C)(C)C)C[C@H]2C)ccc1N1CCN(Cc2ccccc2)[C@H](C)C1`, the activation is -18.5%.

For `N/C(=N\OC(=O)Cc1ccc([N+](=O)[O-])cc1)c1ccccn1`, the activation was 1.55%.

`O=C(/C=C/c1ccc(F)cc1)NCCNC(=O)/C=C/c1ccc(F)cc1`: the activation is -1.4%.

In the case of `Oc1cccc(/C=N/Nc2ccc(Cl)nn2)c1O`, the activation was 125% (active).

Turning to `O=S(=O)(NCc1ccccn1)c1ccc(Br)s1`, the activation is -6.83%.

Take `Cn1cccc1C(=O)OCC(=O)NCCc1ccccc1`: the activation is 15.6%.

With `CCC(=O)N1Cc2cc(C(=O)NCc3cccc(F)c3)nc(-c3cccc(C4=CCCC4)c3)c2[C@H]1CCO`, the activation is -0.49%.

As for `COc1cc(/C=N/N2CCN(c3ccccc3)CC2)ccc1OC(C)=O`, the activation was 3.52%.

In the case of `Cc1cc(NC(=O)COc2ccccc2C#N)no1`, the activation was 19%.

For the molecule `C[C@@H]1CN([C@@H](C)CO)C(=O)CCCn2nncc2CO[C@@H]1CN(C)S(=O)(=O)c1ccc(-c2ccccc2)cc1`, the activation was -3.45%.

With `Cc1ccc(C(=O)CSc2ccccc2C(=O)O)cc1`, the activation was 31.9% (active).

As for `O=C(c1cc(COc2ccc(F)cc2F)on1)N1CCOCC1`, the activation is 12.4%.

As to `CCN1CCN(C(c2cccnc2)c2cc(Cl)c3cccnc3c2O)CC1` (centres undefined), the activation is 61.4% (active).

`Cc1ccc(-n2ncc3c(Nc4cccc(C(=O)O)c4)ncnc32)cc1`: the activation is 42.2% (active).

As for `Cc1cccc(NC(=O)Nc2ccc3c(c2)OCO3)n1`, the activation was 44.4% (active).

In the case of `O=C(Nc1ccccc1N1CCOCC1)c1csc2c1CCCC2`, the activation is 3.53%.

As for `Nc1[nH]c(C(=O)c2ccccc2)c(-c2ccc(Cl)cc2Cl)c1C(=O)c1ccccc1`, the activation is 3.74%.

As for `Cc1cccc(C(=O)C(O)(c2ccccc2)C2CCCCC2=O)c1` (centres undefined), the activation is -5.91%.

Regarding `CN(C)C(=O)c1cccc(-c2cnc3sc(NCc4ccc5c(c4)OCO5)nn23)c1`, the activation is -6.39%.

Take `Cn1c(Cn2nnc3ccccc32)nnc1SCC(=O)c1ccccc1F`: the activation was 85.8% (active).

As to `COc1ccc(OCCC(=O)c2ccc(OC)cc2)cc1`, the activation is -1.86%.

As to `CN(C)c1ccc(CNC23CN4CN(CN(C4)C2)C3)cc1`, the activation is 35.9% (active).

Consider `CCCCNC(=O)C[C@@H]1C[C@@]2(C(=O)OCC)CCC=C2N(Cc2cccc3ccccc23)C1=O`, for which the activation is -1.83%.

`O=C(N/N=C/c1ccco1)c1csc2c1CCCC2`: the activation was 14.7%.

Regarding `COC(=O)c1ccc(CSc2ccc(S(=O)(=O)N3CCCCC3)cn2)cc1`, the activation was -0.89%.

Turning to `COc1ccc(N=C(C)c2sc3ccccc3c2O)cc1`, the activation is 50.3% (active).

As to `NC(=O)COC(=O)/C=C/c1ccc2ccccc2n1`, the activation is 48.3% (active).

As to `COc1ccc(C(O)c2nc(-c3ccc(OC)nc3)cs2)cc1` (centres undefined), the activation was -2.19%.

On to `CCCCCc1c(Cc2ccccc2)ncn1CCc1ccccc1OC`, for which the activation was -9.51%.

Turning to `Cc1ccc(N)cc1CN1CCN(c2ncc(Cc3ccccc3)cn2)CC1`, the activation was -1.28%.

`Cc1ccc(S(=O)(=O)N2CCN(C(=O)CSc3cc(C)ccc3C)CC2)c(C)c1`: the activation was -0.764%.

As to `O=C(O)c1ccc2c(c1)C(=O)N(NC(=O)c1ccc(O)cc1)C2=O`, the activation is -0.273%.

For the molecule `CCOC(=O)[C@]12CCC=C1N(Cc1ccco1)C(=O)[C@H](CC(=O)NCc1cccc(C(F)(F)F)c1)C2`, the activation was -1.73%.

Consider `O=C(Nc1nnc(C2CC2)s1)c1ccccn1`, for which the activation is 3.38%.

Turning to `COc1cc(/C=N\Nc2nc(-c3cccs3)c(NC(C)=O)s2)ccc1O`, the activation was 7.87%.

For the molecule `O=C(COc1ccc(/C=N/NC(=O)c2ccc(O)cc2)cc1)Nc1ccc([N+](=O)[O-])cc1`, the activation is 46.5% (active).

For the molecule `CC(C)C[C@H](NC(=O)CC1CCCC1)C(=O)N1CCC[C@H]1C(=O)NCc1ccccc1`, the activation is 3.46%.

For `CN(CCc1ccccc1)C(=O)c1cccc(NC(=O)Cc2cccc(NC(=O)C3CCCN(C(=O)C4CCC4)C3)c2)c1` (centres undefined), the activation was -3.51%.

With `COc1ccc(OCc2cc(C(=O)NCC3(C)COC3)no2)c(Cl)c1`, the activation is 7.69%.

On to `CCCCCCn1c(=O)n2n(c1=O)C[C@]1(OC(=O)NCc3ccc(OC)c(OC)c3)CN(S(=O)(=O)c3ccc(C)cc3)C[C@]1(O)C2`, for which the activation was -4.95%.

For the molecule `COc1ccc(-c2ccc(CN3C(C(C)C)C(=O)N(Cc4cn(CC5CCCCC5)nn4)CCS3(=O)=O)cc2)cn1` (centres undefined), the activation was -0.388%.

In the case of `CC1(C(=O)Nc2cccc3cccnc23)CCN1C(=O)CCC1CCCC1` (centres undefined), the activation was -4.88%.

Take `CC1(C)OC(=O)C2=C(C[C@@H](C3CCCC3)O[C@@H]2c2ccc(Cl)cc2)O1`: the activation was -1.11%.

As to `O=C(NCc1ccccc1)[C@@H]1CCCN1C(=O)[C@H]1CCCN1C(=O)c1cccc(Cl)c1`, the activation was 3.03%.

Consider `N#CCCN(C(=O)Nc1ccc(Cl)c(Cl)c1)C1CCCCC1`, for which the activation is 2.31%.

Regarding `Cc1ccccc1S(=O)(=O)N1[C@@H](c2cccc(Cl)c2)C(C(=O)OC(C)(C)C)=CC[C@H]1c1ccc(Cl)cc1`, the activation is -9.66%.

On to `Cc1cccc(OCC(=O)NCCCNC(=O)c2ccccn2)c1`, for which the activation is -0.523%.

Take `O=C(NNC(=O)c1cc2c(s1)CCCC2)c1ccccc1`: the activation is 27.6%.

`COc1cc2ccccc2cc1C(=O)Nc1ccncc1`: the activation is 11.7%.

For the molecule `CCc1cccc(CC)c1N1C(=O)CC(Sc2ccccc2N)C1=O` (centres undefined), the activation is 2.41%.

Turning to `CCCC(=O)N=c1sc2cccc(F)c2n1C`, the activation was 5.33%.

Regarding `COc1ccc(O)c(/C=N/N=C/c2cccc([N+](=O)[O-])c2)c1`, the activation was 5.49%.

`CCCN1C(=O)c2[nH]nc(-c3ccccc3)c2C1c1ccccc1` (centres undefined): the activation is 0.123%.

On to `COc1ccc(C2OC(CCc3ccccc3)Cc3[nH]c(=S)[nH]c(=O)c32)cc1` (centres undefined), for which the activation is -4.52%.

As to `COc1cccc(-c2cnc3c(NC(C)=O)cc(-c4cc(F)ccc4OC)cn23)c1`, the activation is -0.939%.

Turning to `Fc1ccc(-c2csc(-c3ccc(C4SCCS4)cc3)n2)cc1F`, the activation was 34% (active).

Consider `Cc1ccc(OCC(=O)Nn2cnc3ccccc32)cc1`, for which the activation is -2.76%.

With `O=C(Nc1ccc2c(c1)OCCO2)C1CCCN(c2ncccn2)C1` (centres undefined), the activation is 45.5% (active).

Take `CCC(CC)C(C(=O)NC1CCCC1)N1CCN(c2cc(C)nc3ccccc23)CC1` (centres undefined): the activation was -1.19%.

Regarding `O=C(NCCS(=O)(=O)NCc1ccc(Cl)cc1)c1ccccc1`, the activation was -1.51%.

Regarding `Cn1cccc1C(=O)OCC(=O)c1ccc(Br)s1`, the activation was 47.9% (active).

Consider `COc1ccc(OCc2cc(C(=O)N3CCCC3)no2)c2ccccc12`, for which the activation is 43% (active).

As for `CC(C)c1ccc(S(=O)(=O)N2CCN(C(=O)c3ccc(N4CCCC4)c([N+](=O)[O-])c3)CC2)cc1`, the activation is -1.38%.

Turning to `CC1(C(=O)NCc2ccc3c(c2)OCO3)CCN1C(=O)Cc1cccc2ccccc12` (centres undefined), the activation is 12.9%.

In the case of `CC1C(C)N(C(=O)CCl)c2ccccc2N1C(=O)CCl` (centres undefined), the activation was -5.8%.

As for `COc1ccccc1C(=O)N1O[C@]23C=C[C@]14C[C@@H](O)CC[C@]4(C)C2CC[C@]1(C)[C@@H]([C@H](C)/C=C/[C@H](C)C(C)C)CC[C@H]13` (some centres undefined), the activation was -2.64%.

Turning to `CCOC(=O)[C@]12CCCC=C1N(CCC1=CCCCC1)C(=O)[C@H](CC(=O)N1CCN(C(=O)c3ccco3)CC1)C2`, the activation was -1.88%.

As to `O=C(CSc1nc2cccc(F)c2c(=O)n1-c1ccccc1)Nc1ccc2c(c1)CCC2`, the activation was -0.606%.

For the molecule `COc1ccccc1N1CCN(/N=C/c2ccc(O)cc2O)CC1`, the activation is 37.4% (active).

`COc1ccc(C2C(C#N)=C(N)N(c3ncn[nH]3)C3=C2C(=O)CCC3)cc1` (centres undefined): the activation was 43.2% (active).

On to `COC(=O)Cc1nnn2c1[C@H](C)[C@@H](OC)c1cc(Br)ccc1-2`, for which the activation was 2.78%.

With `Cc1c(C(=O)NCc2ccc(C#N)cc2)sc(=O)n1Cc1ccc(C(=O)N(C)C)cc1`, the activation is -0.79%.

For `CN(Cc1ccccc1)C(=O)CSc1nc2ccccc2[nH]1`, the activation is 12.8%.

Consider `CCOC(=O)c1cccc(NC(=O)c2ccc(F)cc2F)c1`, for which the activation is 46.1% (active).

As to `CCOc1ccc2[nH]c(=S)sc2c1`, the activation is 6.79%.

In the case of `COc1ccc(CCC(=O)c2ccc(OC)cc2)cc1`, the activation was 5.92%.

On to `Clc1ccc(N/N=C/c2cccs2)nn1`, for which the activation is 3.73%.

As for `O=C(N/N=C/c1ccc([N+](=O)[O-])o1)c1cn(-c2ccccc2)nc1-c1ccc(F)cc1`, the activation was -0.879%.

Turning to `O=C(CSc1cccc[n+]1[O-])c1ccc(-c2ccccc2)cc1`, the activation was 10.1%.

As to `Cc1c(NC(=O)Nc2ccccc2)cccc1[N+](=O)[O-]`, the activation was 1.75%.

Consider `O=C(O)c1ccc2c(c1)C(=O)N(c1ccc(/C=C/C(=O)c3ccccc3)cc1)C2=O`, for which the activation is 31.9% (active).

With `Nc1ccc(-c2nnc(-c3ccccc3)o2)cc1`, the activation was 2.79%.

Regarding `O=C(Nc1ccc(C(=O)O)c(O)c1)c1ccccc1`, the activation is -0.311%.

In the case of `CCOC(=O)N1CCC(Nc2c(NCCCN3CCN(c4ccc(OC)cc4)CC3)c(=O)c2=O)CC1`, the activation is 33.6% (active).

Take `O=C(Oc1ccc(-c2nc(-c3ccccn3)no2)cc1)c1ccccc1`: the activation was 1.55%.
